SMILES strings stand for the structures. Calls of active or inactive are those of the source. The calls were made as follows: active = hit-call score of the fitted dose curve at least 0.9, where 1 is the maximum; inactive = score below 0.9.

In PubChem BioAssay (EPA / NIEHS) one finds outcome and AC50 data, which are given here for 40 molecules.

This test in a line: ATG_PPRE_CIS: Attagene CIS-FACTORIAL HepG2 Assay for human Peroxisome Proliferator-activated Response Element (PPRE) (AID 2282958). Conditions: HepG2 PPRE cis-element reporter, Attagene transcription factor profiling; actives raise or lower the signal. On the procedure: ATG_CIS is a cell-based, multiplexed-readout assay that uses HepG2, a human liver cell line, with measurements taken at 24 hours after chemical dosing in a 24-well plate.ATG_PPRE_CIS is one of 52 assay component(s) measured or calculated from the ATG_CIS assay. It is designed to make measurements of mRNA induction, a form of inducible reporter, as detected with fluorescence intensity signals by Reverse transcription polymerase chain reaction (RT-PCR) and Capillary electrophoresis technology.Data from the assay component ATG_PPRE_CIS was analyzed into 1 assay endpoint. This assay endpoint, ATG_PPRE_CIS, was analyzed with bidirectional fitting relative to DMSO as the negative control and baseline of activity. Using a type of inducible reporter, measures of mRNA for gain or loss-of-signal activity can be used to understand the reporter gene at the transcription factor-level as they relate to the gene PPARA and PPARD and PPARG. Furthermore, this assay endpoint can be referred to as a primary readout, because this assay has produced multiple assay endpoints where this one serves a reporter gene function. To generalize the intended target to other relatable targets, this assay endpoint is annotated to the nuclear receptor intended target family, where the subfamily is non-steroidal.
Human liver HepG2 cells are transiently transfected with multiple reporter transcription units (MRTUs) in 6-well plates using FuGene 6 reagent (Roche; 3 ml FuGene/1 mg DNA). The MRTU constructs are regulated by a cis-regulating element (promoter). […] A major difference between the CIS and TRANS system is that in CIS activities of endogenous TFs are measured, whereas the TRANS assay evaluates changes in activities of exogenous, chimeric NR-Gal4 proteins. […] At the end of 24 hour incubation, total RNA was isolated using TriZol reagent (Invitrogen). The isolated RNA is then reverse-transcribed using oligo(dT) primer and Mo-MLV reverse transcriptase (Invitrogen) with DNAse I (Ambion) treatment for 30 min. The one-tenth of the produced cDNA was amplified by PCR using Taq DNA polymerase (Invitrogen) and two reporter sequence-specific primers. The PCR products were fluorescently labeled by primer extension with 6-arboxyfluorescein (6-FAM) 5'-labeled reporter sequence-specific primer (2 min at 95 C, 20 s at 68 C and 10 min at 72 C) and these products were digested with 5U of HpaI (New England Biolabs) for 2h at 37 C. The fragments were purified using Qiaquick PCR columns (Qiagen), analyzed on an ABI 3130xL genetic analyzer (Applied Biosystems) with peak positions identified by using a set of X-rhodamine (ROX)-labeled MapMarker1000 molecular weight standards (BioVentures). The raw capillary electrophoresis data was processed using Attagraph software (Attagene).
As to `O=C(O)c1cccc(Cl)n1`, the molecule was classed as inactive.

For `C1=COCCC1`, the molecule was classed as inactive. On the same count and under the same terms, the same measure for `CC/C(=C(\c1ccccc1)c1ccc(OCCN(C)C)cc1)c1ccccc1`: “inactive”; for `CC(C)=CC(=O)O`: “inactive”; for `C=CCCCCCCCCC(=O)OCC`: “inactive”. Still for that read-out and setting: the same measure for `O=C(O)C1=NN(c2ccc(S(=O)(=O)O)cc2)C(=O)C1`: “inactive”. Same read-out and setting: the same measure for `C=C(C)C(=O)OCCC[Si](OC)(OC)OC`: “inactive”; for `O=C1CCCCCCCCCCCC(=O)OCCO1`: “inactive”. Consider `CC(C)CCCC(C)(C)O`, for which the outcome was inactive. As for `CC12CCC(C1)C(C)(C)C2O` (stereo not given), the call was inactive. Turning to `CCCCOCC(C)OCC(C)O` (stereo not given), the molecule was called inactive. `CC(=N[Si](C)(C)C)O[Si](C)(C)C`: the result was inactive. On the same count and under the same terms, under `CCCC[N+](C)(CCCC)CCCC` stands “inactive”.

As for `CC(=O)OC/C=C(C)/C=C/C=C(C)/C=C/C1=C(C)CCCC1(C)C`, the call was inactive. Same read-out and setting: under `CC(CO)(CO)[N+](=O)[O-]` stands “inactive”; under `CN(C)c1ccc(C=O)cc1`, “inactive”. For `CC(C)Cc1ccc(C(C)C(=O)O)cc1` (stereo not given), the AC50 is 34.4 µM (active). As for `CCC(=O)OC/C=C(\C)CCC=C(C)C`, the outcome was inactive. Still for that read-out and setting: under `C=C(C)C(=O)OCCOCCOC(=O)C(=C)C` stands “inactive”; under `CCOC(=O)COC(=O)c1ccccc1C(=O)OCC`, “inactive”; under `NS(=O)(=O)c1cc(C(=O)O)c(NCc2ccco2)cc1Cl`, “inactive”. Still for that read-out and setting: the same measure for `CCCCOCCOC(=O)c1ccccc1C(=O)OCCOCCCC`: “inactive”. On to `C=CC(=O)OCC(CO)(COC(=O)C=C)COC(=O)C=C`, for which the AC50 was 117 µM (active). `C=C(C)C(=O)OCCN(C)C`: the molecule was called inactive. The same measure, in the same setting: the same measure for `OCCN1CCOCC1`: “inactive”; for `NC(N)=NC(N)=NCCc1ccccc1`: “inactive”; for `C=C(C)CCCC(C)CCO` (stereo not given): “inactive”. For `C[N+](C)(C)CCO`, the outcome was inactive. On to `c1coc(CNc2ncnc3nc[nH]c23)c1`, for which the result was inactive. The same measure, in the same setting: under `C1CCCNCC1` stands “inactive”; under `OC[C@H]1O[C@@H](O[C@H]2[C@H](O)[C@@H](O)[C@H](O)O[C@@H]2CO)[C@H](O)[C@@H](O)[C@H]1O`, “inactive”. Same read-out and setting: the same measure for `CC(C)(C)C1CCC(O)CC1` (stereo not given): “inactive”; for `CCCCCCCCCCCCCCCCCC(=O)OCCCCCCCCCCCCCC(C)C`: “inactive”. On to `CC(=O)OC(C)(C)C`, for which the call was inactive. Same read-out and setting: the same measure for `Cc1ccccc1S`: “inactive”. Same read-out and setting: under `CCCO` stands “inactive”; under `CC(=O)N(C)C`, “inactive”. Same read-out and setting: under `CNC(=C[N+](=O)[O-])NCCSCc1ccc(CN(C)C)o1` stands “inactive”.

For `COc1ccc2[nH]cc(CCNC(C)=O)c2c1`, the call was inactive. Take `CCCCC/C=C\C=C\C(=O)OCC`: the AC50 is 4.97 µM (active).

In general, AC50 refers to the concentration at which the activity in the assay is half-maximal.
